# Several values for one entry are separate records, joined by “and”; a condition that tells them apart may be missing. Identical values can stand only once. Records with an inconclusive call do not appear. Entries that show only a call come without a potency. A number with no mark means an inactive call. Activity calls are given as the source filed them. Unless noted, calls follow the shape of the dose curve; as a rule, active = well fitted curve in the direction sought with a large enough effect; inconclusive = small, poorly fitted or top-dose-only effect, or another doubt; inactive = no such curve, though single readings can be large; an effect the other way counts as inactive or inconclusive.
# Assays:
# [1] = Cell Viability - BJ (AID 421; calls by dose curve;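 also: potency is read from the fitted curve at half-maximal effect; cells exposed to compound for 40 hours at 37 °C before readout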); conditions: BJ fibroblast viability, qHTS
# How it was run: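 Quantitative HTS: ATP depletion in BJ cells after 40 hr compound exposure in complete culture medium, detected with CellTiter-Glo; AC50 from standard Hill fits.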
# [2] = Cell Viability - HepG2 (AID 433; calls by dose curve;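 also: potency is read from the fitted curve at half-maximal effect; cells exposed to compound for 40 hours; potency for ATP loss meaning cytotoxicity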); conditions: qHTS
# How it was run: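 HepG2 cells, 1500 per well, treated 40 hr at 37 °C in complete medium; viability from intracellular ATP by CellTiter-Glo luminescence. Normalized to DMSO and 100 uM tamoxifen; AC50 from Hill fit of qHTS concentration-response.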
# [3] = Cell Viability - HUV-EC-C (AID 542); conditions: HUV-EC-C endothelial cell viability, qHTS; series mostly up to 92.2 µM;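 also: cells exposed to compound for 40 hours; nearly all actives have a fitted effect of over 35% in size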; also: potency is read from the fitted curve at half-maximal effect
# How it was run: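 Decrease in cellular ATP, quantified by luciferase luminescence, reflects toxicity in normal human vascular endothelial HUV-EC-C cells given compound for 40 hr in complete culture medium. Values are AC50s from concentration-response curves.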
# [4] = Cell Viability - Mesenchymal (AID 546); conditions: mesenchymal cells viability, qHTS; activity change, negative = cytotoxicity: at 91.7 µM (top of the series);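 also: cells exposed to compound for 40 hours before reading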
# How it was run: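 Normal human renal glomerulus-derived kidney mesenchymal cells, 1000 per well in complete medium, were treated with compounds for 40 hr at 37 °C. Viability was read as intracellular ATP by CellTiter-Glo luminescence; AC50 values came from Hill-equation fits of qHTS concentration-response data.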
# [5] = Cellular Toxicity (caspase-3) Jurkat (AID 655); conditions: Jurkat caspase-3 activation, luminescence; caspase-3 activation: at 92.2 µM (top of the series), DMSO = 0%, tamoxifen = 100%;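 also: cells exposed to compound for 16 h at 37 °C before reading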
# How it was run: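 Jurkat cells (5000/well) in complete medium exposed 16 h at 37 C; caspase-3/7 activity read by Caspase-Glo luminescence after 20 min at room temperature. Normalized to DMSO and 100 uM tamoxifen; AC50 from Hill fits.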
# [6] = Cellular Toxicity (caspase-3) NIH 3T3 (AID 666); conditions: NIH 3T3 caspase-3 activation, apoptosis/toxicity, 0% DMSO, 100% is 100 µM tamoxifen; series mostly up to 92.2 µM;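 also: caspase signal read after 16 h compound exposure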
# How it was run: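 Concentration-response qHTS in NIH 3T3 mouse fibroblasts scores caspase-3/7 activation as rising luminescence after 16 hr compound exposure. Signals are scaled between DMSO-only and 100 uM tamoxifen.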
# [7] = Cell Viability - LYMP1-002 - Assay at 16 hr (AID 948); conditions: LYMP1-002 lymphoblastoid cell viability; series mostly up to 92.2 µM
# How it was run: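 LYMP1-002 human lymphoblastoid cells, 2500/well, were treated with compounds for 16 hr at 37 C in complete medium. Viability was read as intracellular ATP by CellTiter-Glo luminescence, and AC50 was derived from a Hill fit to concentration-response data.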
# [8] = MultiTox-Fluor Cytotoxicity Assay - LYMP1-002 - Live Cells (AID 955); conditions: LYMP1-002 lymphoblastoid live-cell protease fluorescence viability; series mostly up to 46.1 µM;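 also: cells exposed to compound for 16 hours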
# How it was run: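 Cytotoxicity in the human lymphoblastoid line LYMP1-002 is measured as loss of live-cell protease activity after 16 h treatment in complete culture medium. AC50 is derived from Hill-equation fits of qHTS concentration-response data.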
# [9] = Cell Viability - LYMP2-011 (AID 969); conditions: LYMP2-011 lymphoblastoid cells viability; series mostly up to 92.2 µM; also: nearly all actives have a fitted effect of over 60% in size; also: potency is read from the fitted curve at half-maximal effect
# How it was run: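 Acute toxicity is scored as a concentration-dependent drop in intracellular ATP of a human lymphoblastoid line after 24 hr treatment. Values are AC50s modeled with the Hill equation.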
# [10] = Cell Viability - LYMP2-013 (AID 970); conditions: LYMP2-013 lymphoblastoid cells viability; series mostly up to 92.2 µM; also: nearly all actives have a fitted effect of over 55% in size; also: potency is read from the fitted curve at half-maximal effect
# How it was run: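 Acute toxicity was measured in human lymphoblastoid cells (2500/well) exposed to compound titrations for 24 hr, with ATP luminescence (CellTiter-Glo) as read-out and AC50 fitted by Hill equation.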
# [11] = Cell Viability - LYMP2-023 (AID 975); conditions: LYMP2-023 lymphoblastoid cell viability; series mostly up to 92.2 µM;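 also: cells exposed to compound for 24 hours at 37 °C; nearly all actives have a fitted effect of over 55% in size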; also: potency is read from the fitted curve at half-maximal effect;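 as to activity change, negative = cytotoxicity: cellular ATP measured by luciferase luminescence as viability proxy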
# How it was run: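 Concentration-dependent drop in intracellular ATP measures acute cytotoxicity in a human lymphoblastoid line treated for 24 hours in complete culture medium. AC50 values are taken from Hill-equation fits of qHTS data.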
# [12] = Cell Viability - LYMP2-025 (AID 976); conditions: LYMP2-025 lymphoblastoid cell viability; series mostly up to 92.2 µM; also: potency is read from the fitted curve at half-maximal effect
# How it was run: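 In qHTS format, LYMP2-025 lymphoblastoid cells in complete culture medium received compound for 24 hr; ATP-based CellTiter-Glo signal gave viability, with AC50 derived by Hill equation.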
# [13] = Cell Viability - LYMP2-007 (AID 979); conditions: LYMP2-007 lymphoblastoid cell viability; series mostly up to 92.2 µM;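 also: cells exposed to compound for 24 h before reading; nearly all actives have a fitted effect of over 60% in size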; also: potency is read from the fitted curve at half-maximal effect
# How it was run: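 Acute toxicity is scored as a concentration-dependent fall in intracellular ATP in human lymphoblastoid cells treated 24 hr at 37 C, measured by luciferase luminescence; Hill-equation modelling yields AC50.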
# [14] = Cell Viability - LYMP2-008 (AID 980); conditions: LYMP2-008 lymphoblastoid cell viability, qHTS; series mostly up to 92.2 µM; also: nearly all actives have a fitted effect of over 60% in size; also: potency is read from the fitted curve at half-maximal effect
# How it was run: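 Acute cytotoxicity is scored as concentration-dependent loss of cellular ATP in a human lymphoblastoid line after 24 hr treatment at 37 C. ATP is quantified by luciferase luminescence.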
# [15] = Cell Viability - LYMP2-014 (AID 983); conditions: LYMP2-014 lymphoblastoid cells, viability qHTS; series mostly up to 92.2 µM; also: nearly all actives have a fitted effect of over 50% in size; also: potency is read from the fitted curve at half-maximal effect
# How it was run: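 Decrease in intracellular ATP after 24 hr treatment at 37 C, measured by luciferase luminescence, indicated cytotoxicity. Concentration-response data were fitted with the standard Hill equation to give AC50.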
# [16] = Cell Viability - LYMP2-016 (AID 984); conditions: LYMP2-016 lymphoblastoid cell viability, qHTS; series mostly up to 92.2 µM;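 also: cells exposed to compound for 24 hours at 37 °C; nearly all actives have a fitted effect of over 55% in size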; also: potency is read from the fitted curve at half-maximal effect
# How it was run: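 Human lymphoblastoid LYMP2-016 cells, 2500 per well, treated with compounds for 24 h at 37 C. Viability read as intracellular ATP by CellTiter-Glo luminescence after 30 min at room temperature; AC50 from Hill fits of concentration-response.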
# [17] = Cell Viability - LYMP2-018 (AID 985); conditions: LYMP2-018 lymphoblastoid cells, viability (qHTS); series mostly up to 92.2 µM;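 also: compound exposure lasted 24 hr at 37 °C; nearly all actives have a fitted effect of over 50% in size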; also: potency is read from the fitted curve at half-maximal effect
# How it was run: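 Acute cytotoxicity is scored as a concentration-dependent drop in intracellular ATP after 24 hr exposure of the lymphoblastoid line in complete culture medium, measured by luciferase luminescence. Potency is expressed as AC50 from Hill modelling.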
# [18] = Cell Viability - LYMP2-026 (AID 989); conditions: LYMP2-026 lymphoblastoid cell viability, qHTS; series mostly up to 92.2 µM; also: nearly all actives have a fitted effect of over 50% in size; also: potency is read from the fitted curve at half-maximal effect
# How it was run: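 Concentration-dependent loss of intracellular ATP in human lymphoblastoid cells after 24 hr at 37 C, quantified by luciferase luminescence. AC50 derived from standard Hill equation.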
# [19] = Cell Viability - LYMP1-002 - Assay at 40 hr (AID 994); conditions: LYMP1-002 lymphoblastoid cell viability; series mostly up to 92.2 µM; also: nearly all actives have a fitted effect of over 60% in size; also: potency is read from the fitted curve at half-maximal effect
# How it was run: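 Viability in the human lymphoblastoid line was measured as intracellular ATP via CellTiter-Glo after 40 hr compound exposure. Tetraoctylammonium bromide served as positive control.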
# [20] = qHTS assay for cell viability of HEK293 cells (AID 743288); conditions: ATP luminescence (CellTiter-Glo), 18 h; max response: hits give low values; also: nearly all actives have a fitted effect of over 50% in size
# How it was run: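 Parental HEK293 cells, 2,000 per well, preincubated at least 5 h at 37 C, then exposed to compounds in DMSO for 18 h at 37 C. Viability by CellTiter-Glo ATP luminescence after 30 min at room temperature.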
SMILES,Potency [1] [µM],Potency [2],Potency [3],Potency [4],Potency [5],outcome [6],Potency [7],outcome [8],Potency [9],Potency [10],Potency [11],Potency [12],Potency [13],Potency [14],Potency [15],Potency [16],Potency [17],Potency [18],Potency [19],max response [20]
c1ccc(Nc2cccc3ccccc23)cc1,> 92,> 92 µM,inactive,inactive,inactive,inactive,inactive,inactive,inactive,inactive,inactive,inactive,inactive,inactive,inactive,inactive,inactive,inactive,inactive,-6.95% and -18%
Nc1ccc(N)c(Cl)c1,> 92,> 92 µM,inactive,inactive,inactive,inactive,inactive,inactive,inactive,inactive,inactive,,inactive,inactive,inactive,inactive,inactive,inactive,,-4.85%
S=C(NC1CCCCC1)NC1CCCCC1,,,inactive,inactive,inactive,inactive,inactive,inactive,inactive,inactive,inactive,inactive,inactive,inactive,inactive,inactive,inactive,inactive,inactive,-15.2%
Oc1cc2c(cc1O)[C@H]1c3ccc(O)c(O)c3OC[C@@]1(O)C2,,,,,inactive,inactive,,,39.8 µM (active),31.6 µM (active),50.1 µM (active),50.1 µM (active),39.8 µM (active),39.8 µM (active),39.8 µM (active),39.8 µM (active),31.6 µM (active),39.8 µM (active),50.1 µM (active),-28.5%
CN(C)c1ccc(C(=N)c2ccc(N(C)C)cc2)cc1,,57 µM (active),,,,inactive,,,,,,,,,39.8 µM (active),,39.8 µM (active),,,
Cc1c(C(=O)O)c(O)cc2c1C(=O)c1c(O)c([C@H]3O[C@H](CO)[C@@H](O)[C@H](O)[C@H]3O)c(O)c(O)c1C2=O,,,31.6 µM (active),,inactive,inactive,,inactive,,,,,,,,,,,,
Cc1ccc(O)c(N)c1,> 92,> 92 µM,inactive,inactive,inactive,inactive,inactive,inactive,,79.4 µM (active),,inactive,50.1 µM (active),,,,,inactive,,-7.01%
CC(=O)CC(=O)Nc1ccccc1,> 92,> 92 µM,inactive,inactive,inactive,inactive,inactive,inactive,inactive,inactive,inactive,inactive,inactive,inactive,inactive,inactive,inactive,inactive,inactive,2.12% and -0.894%
CC/C=C/C/C=C/C/C=C/CCCCCCCC(=O)OCC,> 92,> 92 µM,inactive,inactive,inactive,inactive,,,,50.1 µM (active),39.8 µM (active),,31.6 µM (active),50.1 µM (active),50.1 µM (active),39.8 µM (active),31.6 µM (active),50.1 µM (active),,
Oc1cc(Cl)cc(Cl)c1Cl,> 92,> 92 µM,inactive,inactive,inactive,inactive,inactive,inactive,inactive,inactive,inactive,inactive,,inactive,inactive,inactive,inactive,inactive,inactive,-4.35%

# — PubChem BioAssay (NCATS)
